Glyco luc inh: blocks N-linked glycosylation in D54 reporter cells. D54 ERlucT glycosylation luciferase reporter, 24 h; percent of 100 nM tunicamycin response. AID 588692. reporter increase, % at 12.5 µM. 360,000 tested, 0.23% active;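 active = mean luciferase reporter signal, scaled so untreated is 0 and the glycosylation-blocking control 100, at or above a set limit in every replicate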;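 also: luciferase carries N-glycosylation sites so blocking glycosylation raises the light; 0% = median of neutral control wells and 100% = median of 100 nM tunicamycin wells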
Vif inh: HIV Vif inhibition | inhibition, % at 7.49 µM | HEK293T cells, Vif self-association by quenched fluorescence, imaging, 24 h | 340,000 tested, 0.35% active; in the data active = inhibition above about 50%, passing the limit was not always enough
aDG glyco up: increases alpha dystroglycan glycosylation; AID 624168; Pro5-aDG cells, alpha-DG glycosylation AlphaScreen (IIH6); 0% Pro5, 100% B10-LARGE cell signal; activation, % at 10 µM; 360,000 tested, 0.22% active;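 active = activation of at least 8% versus controls, or a plate z-score of at least 8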;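 also: Pro5 are CHO cells carrying HIG-tagged alpha-DG that lacks glycosylation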
ARNT-TACC3 inh: disruptors of human ARNT/TACC3 interaction; inhibition, % at 9.99 µM; AlphaScreen His-ARNT PAS-B/GST-TACC3 binding, luminescence; TACC3 fragment carries E629A point mutation; Q9Y6A5; AID 623870; 390,000 tested, 0.66% active;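 active = mean inhibition of replicates at least 50% and at least half of replicates each reaching 50%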;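 also: 0% = complete ARNT plus TACC3 wells and 100% = ARNT alone without TACC3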
H9c2 protect: modulators protecting cardiomyocytes from myocardial damage; 360,000 tested, 0.63% active; protection from H2O2 cell death, % at 20 µM; AID 588492; H9c2 cardiomyocytes, H2O2 injury protection, ATPLite, 2 h;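 active = compounds giving at least 50% protection of heart cells from peroxide-induced death in the single-dose screen, raw or plate-pattern-corrected value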;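 also: 0% = DMSO wells with peroxide and 100% = DMSO wells without peroxide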
* hit, by the source's call; / = no result given. Rows were chosen to be rich in hits. Some 1.7% of all compounds tested hit in one or more screens of this group.

SMILES | Glyco luc inh | Vif inh | aDG glyco up | ARNT-TACC3 inh | H9c2 protect
C[C@@H]1CN([C@@H](C)CO)C(=O)c2cc(N(C)C)ccc2O[C@@H](C)CCCCO[C@@H]1CN(C)S(=O)(=O)c1ccccc1 | / | / | / | 3 | /
COc1ccc(-c2csc(C)n2)cc1OC | 1 | -4 | 0 | -4 | -5
COC(=O)c1ccc(C(c2c(C)[nH][nH]c2=O)c2c(C)[nH][nH]c2=O)cc1 | 1 | 4 | 0 | 5 | -3
Cc1ccc(CNc2ncnc3ccc(-c4ccc(CO)o4)cc23)o1 | -8 | / | 0 | / | 16
COc1ccc(S(=O)(=O)N[C@@H]2CC[C@H](CC(=O)N3CCc4ccccc4C3)O[C@@H]2CO)cc1 | / | / | / | 0 | /
COc1cccc(OC)c1-c1nn2c(-c3ccco3)nnc2s1 | 1 | 10 | 0 | 4 | 54*
CN(C)S(=O)(=O)c1ccc(SCC(=O)Nc2cccc(S(=O)(=O)N3CCCC3)c2)nc1 | -1 | -7 | 0 | -2 | -14
C[C@H]1CN([C@@H](C)CO)C(=O)c2cc(C#CC3CCCCC3)cnc2O[C@H]1CN(C)Cc1cncnc1 | / | / | / | 8 | /
COc1cccc(-c2ccc3n(c2=O)C[C@@H]2[C@@H](CO)[C@H](C(=O)NC4CCC4)N(S(C)(=O)=O)[C@H]32)c1 | / | / | / | -13 | /
C[C@@H]1CN([C@H](C)CO)S(=O)(=O)c2ccc(C#C[C@@H](C)O)cc2O[C@H]1CN(C)C(=O)Cc1ccccn1 | / | / | / | 0 | /
C=C1C(=O)O[C@H]2C[C@]3(C)C([C@@H](OC(=O)/C(C)=C/C)[C@H]12)[C@](C)(O)CC[C@H]3O (some centres not stated) | -10 | 11 | 0 | 5 | 12
CCOc1ccc(OCC)c(S(=O)(=O)NCc2ccccc2)c1 | 0 | 55* | 0 | 0 | -1
COCCCNC(=S)N/N=C/c1ccccc1O | -1 | -6 | 1 | 64* | -1
Cc1ccc(C(C)C)c(OCC(=O)NN2C(=O)c3ccccc3C2=O)c1 | -1 | 1 | 0 | -8 | -3
COC(=O)C1SCC2C(=O)N(Cc3cccc(C)c3)CC(=O)N21 (configuration not stated) | -2 | 128* | 0 | -1 | 6
COCc1cn(CC[C@@H]2CC[C@H](NC(=O)c3ccncc3)[C@H](CO)O2)nn1 | / | / | / | -20 | /
C[C@H]1CN([C@@H](C)CO)C(=O)c2cccc(NS(=O)(=O)c3cccs3)c2O[C@H]1CN(C)S(=O)(=O)c1cn(C)cn1 | / | / | / | -6 | /
Clc1ccc(-c2ccc(-c3nn4c(-c5ccco5)nnc4s3)o2)cc1 | 4 | 5 | 1 | 4 | 26
Cc1ccccc1NC(=S)N(Cc1ccccn1)Cc1ccccc1Cl | -4 | -1 | 0 | -17 | -10
O=C(NNC(=O)c1ccc(O)cc1O)c1ccc(Cl)cc1 | 2 | / | 0 | / | 19
COc1cccc(C(=O)Nc2ccc3c(c2)C(=O)N(C)[C@H]2CC[C@H](CC(=O)NCCCN4CCOCC4)O[C@H]2CO3)c1 | / | / | / | -7 | /
CCOC(=O)COc1cc2c3c(c(=O)oc2cc1C)CCCC3 | 3 | 11 | 0 | -13 | -14
Cc1cc(C)cc(NC(=O)COC(=O)COc2ccc(N(C)S(=O)(=O)c3cccs3)cc2)c1 | 2 | 50* | 0 | -4 | 4
COc1ccc2[nH]c(=O)c(CN(Cc3cccs3)S(=O)(=O)c3cccc4nsnc34)cc2c1 | -1 | 2 | 0 | 7 | 73*
O=C(COC(=O)Cc1n[nH]c(=O)c2ccccc12)Nc1ccc(Cl)cc1F | 0 | 15 | 0 | / | 56*
SMILES | Glyco luc inh | Vif inh | aDG glyco up | ARNT-TACC3 inh | H9c2 protect
COc1ccccc1N(CC(=O)N/N=C/c1c(O)ccc2ccccc12)S(C)(=O)=O | -9 | -3 | 0 | 83* | 49
O=S(=O)(N[C@H]1CC[C@@H](CCn2cc(-c3cccc(F)c3)nn2)O[C@H]1CO)c1ccccc1 | / | / | / | 2 | /
CC(Nc1cccc2ccccc12)C(=O)N/N=C/c1ccccn1 (configuration not stated) | 6 | -5 | 0 | 67* | -12
O=C(NCCCN1CCCCCC1)c1ccc(CS(=O)(=O)Cc2ccccc2F)o1 | 1 | -19 | 0 | 20 | 4
CCCN1C(=O)/C(=C\c2nc3ccccc3c(=O)[nH]2)c2ccccc21 | -1 | -2 | 0 | -2 | 66*
COc1ccc(-c2c(-c3cc(OC)c(OC)c(OC)c3)noc2C)cn1 | 30* | 5 | 0 | -3 | -2
COc1cc(C(=O)NCCc2cn3ccc(C)cc3n2)cc(OC)c1OC | 2 | 96* | 0 | / | 11
CCCOC(=O)C[N+](C)(C)CCOC1CC2CCC1(C)C2(C)C (configuration not stated) | 2 | 63* | 0 | 18 | -10
Cc1cc(C(=O)N/N=C/c2ccccn2)n[nH]1 | 0 | -2 | 0 | / | 2
CCCC#Cc1cnc2c(c1)C(=O)N([C@@H](C)CO)C[C@@H](C)[C@H](CN(C)C(=O)C1CCOCC1)O2 | / | / | / | -3 | /
CC(C)C#Cc1ccc2c(c1)O[C@H](CN(C)C(=O)C1CC1)[C@@H](C)CN([C@@H](C)CO)S2(=O)=O | / | / | / | 5 | /
CCC(C(=O)NCc1ccco1)N(C(=O)CNS(=O)(=O)c1ccccc1)c1ccc(F)cc1 (configuration not stated) | 2 | 33 | 0 | 28 | -4
CC(C)Cn1c(N)c(C(=O)COC(=O)CCc2nc3ccccc3s2)c(=O)n(C)c1=O | 3 | 1 | 2 | -3 | -16
CCc1ccc2c(c1)CCCN2C(=O)c1ccccc1C(=O)O | 3 | -2 | 0 | 49* | -13
Clc1cccc(Cl)c1NC1=NCCC1 | -1 | -6 | 0 | -2 | 7
CCN(CC(=O)Nc1cc(Cl)cc(Cl)c1)CC(=O)NC1CCS(=O)(=O)C1 (configuration not stated) | 2 | 54* | 0 | 3 | -2
O=C1c2ccccc2[C@@H]2C[C@@H](O)[C@H](Nc3cccc4ccccc34)CCN12 | 8 | 83* | 0 | 3 | -23
COc1cccc(N=C(N)N=C(N)N)c1 | 2 | 0 | 0 | 13 | -4
COc1ccc(CCNC(=O)[C@@H](NC(N)=O)C(C)C)cc1 | 0 | 51* | 0 | -18 | -2
O=C(CCc1nc2ccccc2c(=O)[nH]1)N1CCN(C/C=C/c2ccccc2)CC1 | -2 | 0 | 1 | -1 | 59*

Compound activity (PubChem BioAssay)
